Experimental data as given in PubChem BioAssay AID2806 (Sanford-Burnham Center for Chemical Genomics, 2010).
The whole screen tested about 330,000 compounds, of which about 660 (0.2%) were called active.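 How the source made its calls: active means inhibition of at least 40% at 10 µM in the primary screen; inactive means the rest.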 The entries come from a sample that favours actives as a whole.

What follows are molecules tested on intestinal alkaline phosphatase [Mus musculus] (assay: mouse intestinal phosphatase enzyme inhibition – biochemical, luminescence, uHTS, primary screen (AID 2806;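 further: plate controls were DMSO with enzyme for no effect and no enzyme wells for full effect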)). Conditions: purified mouse IAP, CDP-Star luminescence, 30 min; at 10 µM; stronger effect = higher value.

Row | SMILES | inhibition
1 | C[C@H](NC(=O)[C@@H]1Cc2ccccc2CN1C(=O)OC(C)(C)C)C(=O)NC1CCCC1 | -2.7% (inactive)
2 | Cc1cccc(NC(=O)c2cc(S(=O)(=O)N3CCC4(CC3)OCCO4)ccc2F)c1 | 2.1% (inactive)
3 | CC(NC(=O)c1ccccc1C(=O)O)c1ccc(-n2ccnc2)cc1 (centres undefined) | 0.1% (inactive)
4 | COC(=O)c1ccc(CNC(=O)C2CCC(=O)N(Cc3cccc(F)c3)C2)cc1 (centres undefined) | 2.3% (inactive)
5 | COc1ccc(OCCCC(=O)OC(C)C(=O)Nc2ccccc2[N+](=O)[O-])cc1 (centres undefined) | 1.5% (inactive)
6 | CC1=C(C)C(=O)OC(C(C)C2CCC3C4CC=C5CC(OC6OC(COC7OC(CO)C(O)C(O)C7O)C(O)C(O)C6O)CC(O)C5(C)C4CCC23C)C1 (centres undefined) | 9.3% (inactive)
7 | Cc1ccc(C)c(NC(=O)CSc2nc3c(oc4ccccc43)c(=O)n2-c2ccccc2)c1 | 2.2% (inactive)
8 | O=c1ccc2c(-c3ccccc3S(=O)(=O)O)c3ccc(O)c(O)c3oc-2c1O | 64.9% (active)
9 | Cc1ccc(S(=O)(=O)NCCSC(C)(C)C)cc1 | -3.9% (inactive)
10 | Cc1ccc(-c2nnn(CC(=O)N(CCO)C(C(=O)NC(C)(C)C)c3ccncc3)n2)cc1 (centres undefined) | -1.3% (inactive)
11 | Cn1cnc([N+](=O)[O-])c1Sc1n[nH]c(N)n1 | 7.9% (inactive)
12 | CCN(CC)C(=O)CS(=O)CC(=O)Nc1cc(OCCOC)c(Cl)cc1Cl (centres undefined) | -1.1% (inactive)
13 | O=c1c(F)cn(C2CCCO2)c(=O)n1Cc1ccccc1Cl (centres undefined) | -1.3% (inactive)
14 | O=C(NCc1cc(C(F)(F)F)cc(C(F)(F)F)c1)C1CC(c2cccc(F)c2)=NO1 (centres undefined) | -2.8% (inactive)
15 | O=C1N[C@@H](Cc2ccccc2)C(=O)N2[C@H]1C[C@]1(Br)c3ccccc3N(S(=O)(=O)c3ccccc3)[C@H]21 | 5.7% (inactive)
16 | CC(C)(C)NC(=O)NC(=O)COC(=O)Cn1c(C(F)(F)F)nc2ccccc21 | 3.3% (inactive)
17 | Clc1ccccc1CSc1nnc(-c2ccco2)c(-c2ccco2)n1 | 60.4% (active)
18 | C=CC1C(OC2OC(CO)C(O)C(O)C2O)OC=C(C(=O)OC)C1CC1CC(=O)CC(CC(=O)CCc2ccc(O)cc2)O1 (centres undefined) | 6.5% (inactive)
19 | Cc1ccc(Cc2cnc(N)s2)o1 | 50.5% (active)
20 | COc1cccc(N(C(=O)CNC(=O)c2ccco2)C(C(=O)NC2CCCCC2)c2cccnc2)c1 (centres undefined) | -11.8% (inactive)

Row | SMILES | inhibition
21 | Cc1c(NC(=O)C(=O)N/N=C/c2cccs2)c(=O)n(-c2ccccc2)n1C | 5.7% (inactive)
22 | CC(/C=C/C1(O)C(C)CC(=O)CC1(C)C)OC1OC(CO)C(O)C(O)C1O (centres undefined) | 41.9% (active)
23 | Cc1ccc(S(=O)(=O)NCC(=O)NNC(=O)c2ccc(Br)cc2)cc1C | 28.4% (inactive)
24 | O=[N+]([O-])c1cc(Cl)cc(/C=N/NC(=S)Nc2cc(S(=O)(=O)N3CCOCC3)ccc2Cl)c1O | 40.5% (active)
25 | O=C(CN1CCN(C(=O)C2CCCO2)CC1)Nc1c(Cl)cccc1Cl (centres undefined) | 3.1% (inactive)
26 | Cc1ccc(OCc2nnc(NC(=O)OCC(C)C)s2)cc1 | 0.4% (inactive)
27 | Cc1nc2sccn2c(=O)c1S(=O)(=O)NCCc1ccccc1 | -1.1% (inactive)
28 | Cc1[nH]c2ccccc2c1-c1ccc(Cl)nn1 | 4.1% (inactive)
29 | Cc1ccc(N=C2NC(=O)/C(=C/C=C/c3ccco3)S2)cc1C | 56% (active)
30 | COc1ccc(/C=C2/SC(=O)N(CCCCCC(=O)Nc3ccccc3C(=O)O)C2=S)cc1 | 12.6% (inactive)
31 | COc1ccc(NC(=O)C2CCC(CNc3c(N4CCCCC4)c(=O)c3=O)CC2)c(OC)c1 (centres undefined) | -14.9% (inactive)
32 | NC(=O)c1ccc(Nc2ccc3c(c2)CCC3)c([N+](=O)[O-])c1 | 11.2% (inactive)
33 | COc1ccc(OC)c(-n2c(-c3ccn[nH]3)n[nH]c2=S)c1 | -6.5% (inactive)
34 | CCc1nnc(SCc2cccc(F)c2)nc1CC | 4.4% (inactive)
35 | CNC(=O)NCCN1CCCC1=O | -13.9% (inactive)
36 | COCC1CCN(C(=O)C2CCC(=O)N(CC3CCCCC3)C2)CC1 (centres undefined) | 4.4% (inactive)
37 | O=C(NCCOc1cccnc1)c1ccc(OC2CCN(Cc3ccccn3)CC2)cc1 | 4.2% (inactive)
38 | O=C1C=C(c2cc(C(F)(F)F)cc(C(F)(F)F)c2)C[C@@H](c2ccc3c(c2)OCO3)C1 | 13.5% (inactive)
39 | Cc1nc(C(=O)N2CCCC(C(=O)c3ccc(Cl)cc3)C2)cs1 (centres undefined) | 0.3% (inactive)
40 | CC(=O)c1c(C)n([O-])c2ccccc2[n+]1=O | 0.9% (inactive)

Row | SMILES | inhibition
41 | COc1cc(/C=N\NC(=O)C2C(=O)NCC2c2ccccc2)cc(OC)c1O (centres undefined) | 11.4% (inactive)
42 | COc1ccc(OC)c(Nc2nc(-c3ccc(O)c(O)c3)cs2)c1 | 68.7% (active)
43 | COc1ccc(NC(=O)CSc2nnc(C3CC3)n2C)cc1S(=O)(=O)N1CCCCC1 | -4.3% (inactive)
44 | CCc1ccc(CN(C)Cc2nc(Cc3ccccc3)no2)nc1 | -1.4% (inactive)
45 | O=C(CCSCCc1ccccn1)Nc1nccs1 | -7% (inactive)
46 | COc1cccc2[nH]c(C(=O)NCCc3ccccc3)cc12 | -19.5% (inactive)
47 | CCN(CC)S(=O)(=O)c1cc(C(=O)Nc2ccccn2)ccc1C | 0.4% (inactive)
48 | Cc1occc1-c1nnc(SCC(=O)NC2CCCCC2)o1 | -1.8% (inactive)
49 | O=c1[nH]c(=S)[nH]c2[nH]c(=S)[nH]c12 | 73.3% (active)
50 | COc1ccc(OC)c(-c2csc(NC(=O)C3=NNC(=O)CC3)n2)c1 | 11.3% (inactive)
51 | OCC[C@H]1C[C@@H](O)[C@H](O)[C@@]2(OCCc3ccccc32)O1 | 8.9% (inactive)
52 | CCn1c(C)c(C)c2cc(C(=O)N3CCN(c4cccc(C)c4C)CC3)ccc21 | 1.5% (inactive)
53 | O=C(CCCN=C1NS(=O)(=O)c2ccccc21)OCC(=O)c1ccc(F)c(F)c1 | -12.2% (inactive)
54 | O=C(c1cc2ccccc2o1)N1CCN(S(=O)(=O)c2ccc(Cl)s2)CC1 | -5.4% (inactive)
55 | CC(=O)Nc1ccc(C(=O)/C=C/c2ccc[nH]2)cc1 | 1.1% (inactive)
56 | O=C(O)c1ccccc1OCc1ccccc1Cl | 6.6% (inactive)
57 | CCCCCCCCCOC1OC(CO)C(O)C(O)C1NC(C)=O (centres undefined) | 3.6% (inactive)
58 | Cc1ccc(-c2nn(-c3ccccc3)cc2/C=C2\SC(=S)N(CCCCCC(=O)O)C2=O)o1 | 14.7% (inactive)
59 | Nc1c(C(=O)c2cccs2)sc2nsc(SCCN3CCCCC3)c12 | 16.4% (inactive)
